# The whole screen tested about 24,000 compounds, of which about 150 (0.62%) were called active. The list comes from a sample in which actives are over-represented; it also holds similar structures and randomly drawn compounds. Values without a mark were called inactive.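 The calls were made as follows: active = fluorescence ratio above 2.44, which is 1 plus 3 SD of all ratios; inconclusive = signal too bright to measure linearly, ratio around 10 or more; inactive = fluorescence ratio below 2.44.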
# Assay: compound autofluorescence on Jurkat cells, primary screen, artefact control for VLA-4 allosteric ligand project, cell-based, flow cytometry (AID 576);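 also: green fluorescence of cells measured with 488 nm excitation and 530 nm emission; tested at 10 µM compound in the well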
# Conditions: hits give high values, 1 = vehicle-only cell background
row,SMILES,fluorescence ratio
1,CCCC(=O)NC(C)C(c1cccs1)N1CCN(c2ccccc2)CC1 (stereo not drawn),1.12
2,Cc1cc(NC(=O)c2cc(-c3cccs3)on2)nn1Cc1ccc(Cl)cc1,1.05
3,CS(=O)(=O)c1ccc2nc(NC(=O)C3C4C=CC(C4)C3C(=O)O)sc2c1 (stereo not drawn),1.05
4,Cc1ccc2cccc(O)c2[n+]1[O-],1.03
5,Cn1c(=O)n(C)c2cc(CNc3ccc(N4CCOCC4)c(C(=O)O)c3)ccc21,0.99
6,CCN1CCCC1CNC(=O)Cn1cnc2ccc(S(=O)(=O)N3CCC(C)CC3)cc2c1=O (stereo not drawn),1.05
7,Cc1ccc(S(=O)(=O)NCCN2CCOCC2)cc1C,1.05
8,Cc1ccc(-n2nc3c(c2NC(=O)c2ccc4c(c2)OCO4)CSC3)c(C)c1,0.97
9,ON=C1/C(=N\O)CC2(C/C1=N/O)OCCO2,1.11
10,CCOC(=O)C1CCN(C(=O)CC2C(=O)N(Cc3ccccc3)C(C)c3nc4ccccc4n32)CC1 (stereo not drawn),1.02
11,CCOC(=O)c1ccc(CS(=O)c2ccc(Cl)cc2)o1 (stereo not drawn),1.08
12,CCOC(=O)C1CCN(C(=O)C2CCN(S(=O)(=O)CC)CC2)CC1,1.02
13,COc1ccccc1CNC(=O)Cn1cc2c(n1)CCCC2,1.04
14,CCOC(=O)N1CCN(CC(=O)c2ccc3c(c2)CCN3)CC1,0.99
15,CCC(C)NC(=O)C1CCC(=O)N1Cc1ccc(C)cc1 (stereo not drawn),0.99
16,CCn1c(SCC(=O)Nc2ccccc2F)nc2c(c1=O)SC(C)C2 (stereo not drawn),0.98
17,COC(=O)Cn1cc(C(=O)c2cccs2)c2ccccc21,0.93
18,Cc1occc1C(=O)Nc1nnc(C2CCCCC2)s1,0.94
19,COc1ccc(CCN(Cc2cc3cccc(C)c3[nH]c2=O)C(=O)N2CCCC2)cc1OC,1.08
20,COc1cccc(NC(=O)C2CCCN2C(=O)OCc2ccccc2)c1 (stereo not drawn),1.04
21,Cc1cccn2c(=O)c3cc(C(=O)N4COCC4(C)C)n(C)c3nc12,1.08
22,CC(C)(C)NC(=O)Cn1nnc(-c2ccccc2Cl)n1,3.61 (active)
23,CCOc1ccc(N(CC(=O)NCc2ccc(OC)cc2)S(=O)(=O)c2c(C)noc2C)cc1,0.82
24,CC(C)C(=O)Nc1c(C(=O)c2ccc(F)cc2)oc2ccccc12,0.99
25,Cc1nc(SCC(=O)Nc2cc(C)on2)c2c3c(sc2n1)CCCC3,1.28
26,O=c1[nH][nH]c(=O)c2cc(N3CCCC3)ccc12,1.01

row,SMILES,fluorescence ratio
1,CCC(C)n1[nH]c(=O)c2c(C)cc(C)nc21 (stereo not drawn),1.05
2,CCOC(=O)N1CCC(O)(c2cc(C)c(C)cc2C)CC1,0.98
3,N#Cc1ccc(COC(=O)Cn2nnc(-c3ccccc3)n2)cc1,1.04
4,O=C(NCc1ccc2c(c1)OCO2)c1cc2c(s1)CS(=O)(=O)C2,1.08
5,COc1ccc(CCNS(=O)(=O)c2ccc(C(=O)NCc3ccco3)cc2)cc1OC,1.03
6,CCOc1ccc(-c2nnc3ccc(SC)nn23)cc1,0.96
7,COc1cc(-n2c(C)nc3cc(C(=O)NCc4ccco4)ccc32)cc(OC)c1OC,1.05
8,CCOC(=O)n1c(SCC(=O)N(CC)CC)nc2ccccc21,0.99
9,CC(C)NC(=O)CCCn1c(=S)[nH]c2cc3c(cc2c1=O)OCO3,1.14
10,CC1CCCC(N2CCN(C(=O)c3ccc(F)cc3)CC2)C1 (stereo not drawn),0.93
11,CC(c1cccnc1)N(CCN(C)C)C(=O)Nc1ccc(Cl)c(Cl)c1 (stereo not drawn),1.09
12,CCOc1ccc(-n2c(SC(C)C(=O)OC)nc3c(c2=O)SCC3)cc1 (stereo not drawn),1.09
13,CCOC(=O)N1CCC(NC(=O)COc2cc(=O)n(C)c3ccccc23)CC1,0.98
14,CC(=O)c1c(C)[nH]c(C(=O)NCCCN2CCCC2)c1C,0.97
15,Cc1noc(C)c1CSc1nc2cc(S(=O)(=O)N3CCOCC3)ccc2o1,1.05
16,CCOC(=O)Cn1c(=O)oc2cc(S(=O)(=O)NCC3CCCO3)ccc21 (stereo not drawn),1.88
17,O=C1OC(NC(=O)c2ccccc2)C(N2CCOCC2)=C1Cl (stereo not drawn),1.07
18,CCOc1ccc(Cn2nnc(C(=O)NCc3ccccc3)c2N)cc1,1.02
19,Cc1cc(=O)n2nc(N3CCCC(C(=O)N4CCN(C)CC4)C3)sc2n1 (stereo not drawn),1.07
20,CCN(CC(=O)Nc1ccc2c(c1)OCCO2)Cc1cc(=O)oc2cc(C)c(C)cc12,1.06
21,CCOC(=O)c1sc(=S)n2c1[nH]c(=O)c1ccc(C(=O)OC)cc12,1.2
22,COCCOC(=O)C1=C(C)NC(=O)CC1c1cc2c(cc1Br)OCO2 (stereo not drawn),0.99
23,Cc1c(C(=O)N2CC(C)OC(C)C2)sc2nc(-c3ccccc3)cn12 (stereo not drawn),1.33
24,COc1ccc(C2CC(c3ccc(Cl)cc3Cl)Nc3nc(N)nn32)cc1OC (stereo not drawn),1.06
25,C=C1c2cc(CC)ccc2NC(=O)N1c1ccc(C)cc1,1.01
26,CC1=C(C)CC2C(=O)N(c3cccc4ccccc34)C(=O)C2C1 (stereo not drawn),1.06

row,SMILES,fluorescence ratio
1,COCCNC(=O)c1snc2ccc(Cl)cc12,1
2,Cc1ccc2c(c1)N(CCCC(=O)NCc1cccnc1)C(=O)CO2,1.05
3,COCc1[nH]nc2c1C(C1C=CCCC1)C(C#N)=C(N)O2 (stereo not drawn),1.09
4,COc1ccc(C2C(C(=O)N3CCN(c4ccc(OC)cc4)CC3)c3ccccc3C(=O)N2C)cc1 (stereo not drawn),1.1
5,COCCNC(=O)CN1C(=O)CSc2ncccc21,1.05
6,CCS(=O)(=O)N1CCCC(C(=O)NCc2ccc(C)cc2)C1 (stereo not drawn),0.99
7,CC(Sc1sc(=S)sc1SC(C)C(=O)O)C(=O)O (stereo not drawn),0.93
8,CC(=O)Nc1nonc1-c1nc2ccccc2n1Cc1ccccn1,1.24
9,Cn1c(=O)cc(SCC(=O)N2CCN(C(=O)c3ccco3)CC2)c2ccccc21,1.12
10,CSc1ccc(S(=O)(=O)Nc2cccc(F)c2)cc1,0.98
11,O=S1(=O)CCN2C(=N1)SC1=C2CCN(Cc2ccccc2)C1,0.99
12,CCOC(=O)N1CCN(S(=O)(=O)c2cc3c(cc2C)NC(=O)CO3)CC1,1.09
13,CCOC(=O)C1CCN(C(=O)Cc2c(C(=O)O)[nH]c3ccccc23)CC1,1.09
14,CCOC(=O)c1c(NC(=O)c2cccs2)sc(C)c1C,1.07
15,CCc1ccc(NC(=O)CSc2nc3ccccc3c(=O)n2CCN2CCOCC2)cc1,1.15
16,CC(=O)c1c(N2CCOCC2)nc(=S)n(Cc2ccccc2)c1C,1.3
17,CCN1CCN(c2ncnc3c2oc2nc(C)c4c(c23)CC(C)(C)OC4)CC1,0.92
18,CCOC(=O)N1CCC(NC(=O)CCc2cn(C)c3ccccc23)CC1,0.96
19,COCCOC(=O)C1=C(C)N=c2s/c(=C\c3cccs3)c(=O)n2C1c1cccs1 (stereo not drawn),1.11
20,CCCCN(C)Cc1c(C)[nH]c2ccc(Cl)cc2c1=O,1.01
21,CCn1c(CSc2ncccn2)nnc1SCC(=O)N1c2ccccc2CC1C (stereo not drawn),1
22,COC(=O)C1=C(C)Nc2ncnn2C1c1ccco1 (stereo not drawn),1.02
23,COc1cccc(Nc2nnc(SCC(=O)N3CC(C)OC(C)C3)s2)c1 (stereo not drawn),1.02
24,CCOC(=O)C1CCCN(C(=O)c2sc3nc(C)nc(N4CCOCC4)c3c2C)C1 (stereo not drawn),1.03
25,Fc1ccc2nc(N3CCCCC3)sc2c1,1.31
26,COc1ccc(-c2cc3ccc(OCc4nn[nH]n4)cc3oc2=O)cc1,1.09

row,SMILES,fluorescence ratio
1,CCOc1nc(OCC)nc(-n2cc(-c3ccccc3)nn2)n1,1.08
2,CC(=O)N(CC1CCCO1)C1(C(=O)NC2CCCC2)CCCCC1 (stereo not drawn),0.95
3,Cc1nc(C)c2c(c1C(F)(F)F)-c1ccccc1C2(F)F,1.11
4,Cc1ccc(C)c(NS(=O)(=O)c2cc(Br)cnc2N)c1,1.02
5,CCOC(=O)CSc1nnc(CNC(=O)c2ccco2)n1-c1ccc(F)cc1,1
6,COc1ccccc1-n1cnc2cc(C(=O)NCC3CCCO3)ccc21 (stereo not drawn),1.03
7,CCOC(=O)N1CCN(C(=O)c2cn(C)c3ccc(S(=O)(=O)N4CCCC4)cc3c2=O)CC1,1.07
8,CC(=O)Nc1ccc(S(=O)(=O)Nc2nc3n(n2)C(c2ccccc2)CC(=O)N3)cc1 (stereo not drawn),1.06
9,O=C(CN1CCOCC1)Nc1c2c(nc3c1CCC3)CCC2,0.96
10,Cc1c(C(=O)Nc2ccccc2Cl)oc2ccc(S(=O)(=O)N3CCC4(CC3)OCCO4)cc12,0.97
11,COc1ccc(-c2nc(CS(=O)CC(=O)NCc3cccnc3)c(C)o2)cc1OC (stereo not drawn),0.78
12,CCC1CCCCN1CCNS(=O)(=O)c1ccc2c(c1)CCN2C(C)=O (stereo not drawn),1.02
13,COCCN1Cc2cccc(C(=O)Nc3ccccc3OC)c2C1=O,1.02
14,COc1cccc(-c2nc3n(n2)C(c2ccccc2Cl)C(C(N)=O)=C(C)N3)c1 (stereo not drawn),1.01
15,COc1ccccc1NC1=NC2(CCCC2)N=C(N)N1,1.04
16,CCCOc1ccc(C2c3c(oc4cc(C)c(C)cc4c3=O)C(=O)N2CCCN2CCOCC2)cc1 (stereo not drawn),0.94
17,N#CCCn1ncc2ccccc21,0.9
18,CC1(C)Oc2ccc3ccc(=O)oc3c2/C(=C/NCCO)C1=O,1.15
19,Cc1c(C(=O)NCCN2CCOCC2)sc2nc(-c3ccc(F)cc3)cn12,1.22
20,Cc1nc2c(-c3ccc(F)cc3)c(C)nn2c(C)c1CCC(=O)N1CCN(c2ccccn2)CC1,1.23
21,CCCS(=O)(=O)C(=C1Nc2ccccc2N1)S(=O)(=O)CCC,1.04
22,Cc1nc(N2CCN(c3ncccn3)CC2)c2oc3ccccc3c2n1,1.15
23,CC(=O)c1c(C)c[nH]c1C,1.09
24,c1cnn(-c2cc(N3CCOCC3)ncn2)c1,1.1
25,O=C(CN1C(=O)C2C3C=CC(C3)C2C1=O)NCCc1ccccc1Cl (stereo not drawn),1.19

# Source: PubChem BioAssay AID576 (NMMLSC, 2007)
